# Reference: PubChem BioAssay AID777 (Sanford-Burnham Center for Chemical Genomics, 2007)
# Out of some 96,000 compounds screened, about 19,000 (20%) were called active. A selection follows. A number with no mark means an inactive call.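 The calls were made as follows: active = blocking of liver enzyme CYP2C9 beyond about 50% at 5 µM (limit read from the data); inactive = the rest.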
# Molecular target: Cytochrome P450 2C9 (Homo sapiens) (UniProt P11712)
# Experiment: blockers of cytochrome P450 2C9 activity – biochemical, luminescence, ADME assay, primary screen (AID 777)
# Settings: CYP2C9 Supersomes, luciferin-H conversion, at 5 µM, hits give high values
# Chain of Cytochrome P450 2C9 (Homo sapiens) (P11712 whole entry, looked up): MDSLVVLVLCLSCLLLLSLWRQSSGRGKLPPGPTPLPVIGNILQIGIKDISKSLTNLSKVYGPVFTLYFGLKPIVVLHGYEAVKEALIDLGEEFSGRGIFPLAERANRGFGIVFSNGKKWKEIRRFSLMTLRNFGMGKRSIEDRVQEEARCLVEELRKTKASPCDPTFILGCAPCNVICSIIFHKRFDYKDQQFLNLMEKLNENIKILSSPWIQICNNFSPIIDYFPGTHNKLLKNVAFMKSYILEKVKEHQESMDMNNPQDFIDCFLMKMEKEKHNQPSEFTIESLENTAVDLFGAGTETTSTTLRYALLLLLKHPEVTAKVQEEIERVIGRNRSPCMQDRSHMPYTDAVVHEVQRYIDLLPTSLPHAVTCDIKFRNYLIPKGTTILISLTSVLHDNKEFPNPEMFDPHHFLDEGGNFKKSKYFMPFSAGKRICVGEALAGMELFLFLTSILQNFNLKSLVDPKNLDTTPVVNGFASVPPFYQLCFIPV
row,Compound,inhibition
1,Cc1n[nH]c(=S)n1/N=C/c1ccc(Br)o1,4.5%
2,Cc1cc(C)c([N+](=O)[O-])cc1-c1ccc(/C=N/NC(=O)c2nonc2N)o1,22.2%
3,COc1ccc(/C=C(/NC(=O)c2ccc(C)cc2)c2nc3ccccc3[nH]2)cc1OC,69.5% (active)
4,O=C(CSc1nnc(-c2ccco2)n1-c1ccccc1)NCCc1ccccc1,30.9%
5,CCCCn1c(SCc2ncc(-c3ccccc3)o2)nc2cc(S(N)(=O)=O)ccc21,54.5% (active)
6,COCCNC(=O)c1onc(CSc2cccc(C)c2)c1C(=O)O,30.2%
7,CN(c1nc2ccccc2n2c(-c3ccco3)nnc12)S(=O)(=O)c1ccccc1,15.3%
8,Cc1c(C=O)c2ccccn2c1C(=O)c1ccncc1,40.3%
9,CCCCSc1[nH]c(=O)c(C(=O)OCC)cc1C#N,19.4%
10,Cn1nc(-c2ccccc2)c(-c2nc(-c3ccc(Cl)cc3)no2)c1Cl,0.9%
11,C#CCN1CC(C)/C(=N/O)CC1C (stereo not drawn),-28.8%
12,CCS(=O)(=O)c1ccc2c(c1)N(S(=O)(=O)c1ccccc1)CC(C(=O)O)O2 (stereo not drawn),42.8%
13,Cc1ccc(C(c2nnnn2CS(=O)(=O)c2ccc(C)cc2)N2CCC(C(N)=O)CC2)cc1 (stereo not drawn),6.2%
14,CC(C)NS(=O)(=O)c1ccc(OCC(=O)Nc2ccc3c(c2)OCCO3)cc1,40.9%
15,COc1ccc(OC)c(NC(=O)CCN2CCC(C)CC2)c1,5.1%
16,CCCS(=O)(=O)Nc1c(C(=O)O)[nH]c2ccccc12,33.7%
17,CCCCCCOc1ccc(OC(=O)c2cccnc2)cc1,10%
18,CCN(CC)CCN1C(=O)C(=O)/C(=C(/O)c2cnn(-c3ccccc3)c2C)C1c1cccs1 (stereo not drawn),-11.5%
19,COc1ccccc1C(=O)Nc1nc2nc(-c3ccccc3)cc(=O)n2[nH]1,42%
20,CCOC(=O)c1ccc(N2C(=O)CC(N3CCC(C(=O)OCC)CC3)C2=O)cc1 (stereo not drawn),38.3%
21,CC(C)(O)C#Cc1ccc(C(=O)N2CCC(C(N)=O)(N3CCCCC3)CC2)cc1,27.6%
22,CC(=O)Nc1ccc(S(=O)(=O)N2CCSCC2)cc1,14%
23,O=C(c1cn(-c2ccccc2)nc1-c1cccnc1)N1CCCCC1,52.5% (active)
24,O=C(CN1CCSCC1)N/N=C/c1ccc(F)cc1F,7.6%

row,Compound,inhibition
1,Cc1cc(Cl)c(S(=O)(=O)NCc2cccnc2)cc1OCC(N)=O,-9.2%
2,CCOC(=O)c1sc(NC(=O)CSc2nnc(-c3ccco3)o2)c(C(=O)OCC)c1C,78.6% (active)
3,CCOC(=O)CSc1nnc(CNC(=O)c2ccco2)n1-c1ccc(F)cc1,-0.1%
4,C/C(=N/NC(=O)c1cc(Cl)ccc1O)C12CC3CC(CC(C3)C1)C2,24.2%
5,Cc1ccc2c(c1)c1ncnc(N3CCc4ccccc4C3)c1n2C,73% (active)
6,O=C1CCC(=O)N1CCOP1(=O)COc2ccccc2OC1,-19.3%
7,COC(=O)c1[nH]c2ccccc2c1NS(=O)(=O)c1ccc(OC)cc1OC,74.8% (active)
8,COc1ccc(-c2[nH]nc3c2C(c2ccncc2)C(C#N)=C(N)O3)cc1 (stereo not drawn),-13%
9,O=C(NC(Nc1nc2ccc([N+](=O)[O-])cc2s1)(C(F)(F)F)C(F)(F)F)c1ccccc1,97.4% (active)
10,CCC1(C)N(O)C(C)(C)C(c2ccc(OC)cc2)=[N+]1[O-] (stereo not drawn),0.3%
11,Cc1nc2nc(C)c(CCC(=O)N3CCN(c4ccccc4)CC3)c(C)n2n1,0.9%
12,CC(CN1CCOCC1)c1ccccc1 (stereo not drawn),2.7%
13,COc1cc(/C=N\NC(=O)C2C(=O)NCC2c2ccccc2)cc(OC)c1O (stereo not drawn),-9.3%
14,Cc1ccc(NC(=O)CN2CCC3(O)CCCCC3C2c2ccc3c(c2)OCO3)c(C)c1 (stereo not drawn),90.4% (active)
15,Cc1cccc(OCCCC(=O)Nc2ccc(S(=O)(=O)N3CCCC3)cc2)c1,65.2% (active)
16,COCCOC(=O)C1=C(C)N=c2s/c(=C\c3cccs3)c(=O)n2C1c1cccs1 (stereo not drawn),41.5%
17,CC(C)c1ccc(-c2noc(C3CCCN(S(C)(=O)=O)C3)n2)cc1 (stereo not drawn),52.2% (active)
18,COc1ccc(C(=O)N(CCN2CCOCC2)CC(=O)NC2CCCC2)cc1OC,-13.4%
19,O=C(c1ccco1)N1CCN(C(=O)c2ccc(COc3ccc(F)cc3)o2)CC1,33.7%
20,Cc1ccc2[nH]c3c(=O)n(Cc4ccccn4)cnc3c2c1,2.1%
21,CCOc1ccc(Nc2oc(Cc3ccccc3)nc2C#N)cc1,78.1% (active)
22,CC1CCN(CC(=O)c2c[nH]c3ccccc23)CC1,4.9%
23,COC(=O)CN1C(C)=Nc2ccc(Br)cc2C1c1ccccc1 (stereo not drawn),-8.5%
24,C=CCn1c(SCc2nnc(-c3ccccc3)o2)nnc1C(O)c1ccccc1 (stereo not drawn),59% (active)

row,Compound,inhibition
1,Cc1noc(C)c1C(=O)N1CCOCC1,-7.1%
2,CCCC(O)(c1ccc(OC)cc1)C(CN(C)C)c1ccccc1 (stereo not drawn),-8.2%
3,COCCn1c(SCc2nc3cc(OC)c(OC)cc3c(=O)[nH]2)nnc1-c1ccncc1,-18.5%
4,COc1ccc(NC(=O)CSc2nc(NS(=O)(=O)c3ccc(C)cc3)cc(=O)[nH]2)cc1,91.7% (active)
5,CCCn1c(O)c(CN2CCCC(C)C2)c(C)c(C#N)c1=O (stereo not drawn),5.2%
6,COC(=O)C1=C(C)Nc2ncnn2C1c1cccnc1 (stereo not drawn),-19.5%
7,O=C(CSCc1ccc(Cl)cc1)N1CCCCC1,-83.2%
8,Cc1ccccc1OC/C(O)=C(\C#N)c1nc2ccccc2[nH]1,45.5%
9,O=C(NC1CCCCC1)C1CCCN(S(=O)(=O)c2cccs2)C1 (stereo not drawn),68.3% (active)
10,CCOc1ccc(CN(Cc2ccco2)C(c2cccs2)c2nnnn2C(C)(C)C)cc1 (stereo not drawn),77.2% (active)
11,O=[N+]([O-])c1ccc(NCCCN2CCOCC2)c(Cl)c1,6.4%
12,CCn1c2ccccc2c2cc(NC(=O)C/C(C)=N/NC(=O)c3ccccc3N)ccc21,-17.8%
13,Fc1ccc(CNc2nc3ccccc3n3nnnc23)cc1,11.6%
14,COc1ccc(-c2nnco2)cc1OC,-14.9%
15,COc1cc(C2C(C(=O)Nc3ccccc3OC)=C(C)Nc3ncnn32)ccc1O (stereo not drawn),12.1%
16,CC(C)OC(=O)c1sc2nc3c(cc2c1N)C(=O)CCC3,19.5%
17,O=C(c1ccco1)N1CCN(C(=O)C2c3ccccc3Oc3ccccc32)CC1,58.3% (active)
18,Cc1ccc(S(=O)(=O)NCC(=O)N(CC(=O)NC2CCCCC2)Cc2ccco2)cc1,10.4%
19,O=C1CSC(c2cccc(F)c2)N1c1ccc(O)cc1 (stereo not drawn),32.7%
20,Cc1cc(C)cc(NS(=O)(=O)c2ccc(Oc3ncc(C(F)(F)F)cc3Cl)cc2)c1,47.2%
21,O=C(CS(=O)(=O)c1cn(Cc2ccc(Cl)cc2)c2ccccc12)N1CCOCC1,41%
22,CCS(=O)(=O)Nc1cc(C(=O)OC)ccc1C(=O)OC,37.5%
23,Cc1ccc(S(=O)(=O)/N=C(\CN2CCOCC2)N2CCOCC2)cc1,7.1%
24,C=CCn1c(Oc2ccc(C(=O)OC)cc2)nc2c1c(=O)n(C)c(=O)n2C,8.4%

row,Compound,inhibition
1,CCCC(=O)C1CCN(Cc2ccccc2)CC1,-8.7%
2,Cc1occc1C(=O)Nc1nnc(C2CCCCC2)s1,0.6%
3,Cc1ccc(F)cc1NC(=O)c1cccc(N(C)C)c1,-1.6%
4,Cc1nn(-c2cc(Cl)ccc2N)c(=O)c2ccccc12,2.2%
5,O=C(NC1(C(F)(F)F)NC(=O)N(Cc2cccnc2)C1=O)c1ccccc1Cl (stereo not drawn),2.6%
6,COc1cccc(OCC(O)CN2CCN(CCO)CC2)c1 (stereo not drawn),-2.9%
7,COc1cccc(-c2cc(C(=O)N/N=C/c3ccc(OC)c(COC(C)=O)c3)c3ccccc3n2)c1,84.3% (active)
8,COc1ccc(NC(=O)C2CCCN(S(=O)(=O)c3cccc4cccnc34)C2)cc1OC (stereo not drawn),-15.1%
9,CCCCCCC(=O)N(O)C1CC(=O)N(c2ccccc2)C1=O (stereo not drawn),-18.5%
10,CCc1cc(=O)oc2cc(C)cc(OC(C)C(=O)O)c12 (stereo not drawn),-7.1%
11,Cc1ccc(NC(=O)N2CCC(C(=O)NCc3ccc(F)cc3)CC2)cc1,34%
12,O=C(Nc1nc2ccc(S(=O)(=O)N3CCCC3)cc2s1)C1CCCO1 (stereo not drawn),46.1%
13,O/N=C(\c1ccc2c(c1)OCCO2)C1CCCCC1,35.2%
14,COC(=O)c1ccc2c(=O)n(CC3CCCO3)c(=S)[nH]c2c1 (stereo not drawn),6.5%
15,CCOCCCNS(=O)(=O)Cc1ccccc1,-1.6%
16,O=C(c1ccccc1Oc1ccccc1)N1CCN(c2ccc(F)cc2)CC1,77% (active)
17,COCCN1Cc2cccc(C(=O)Nc3ccccc3OC)c2C1=O,34.5%
18,COc1ccccc1N1CCN(C(=O)CSc2nnc(-c3ccoc3C)o2)CC1,25.8%
19,COc1cc(OC)cc(C(=O)Nc2ccc(-c3nc4ccccc4o3)c(O)c2)c1,-18.6%
20,COCCCNC(=O)C1CC(=O)N(CCc2ccccc2)C1 (stereo not drawn),-3.7%
21,O=C(/C=C/c1ccccc1)c1ccoc1,15.1%
